An excerpt weighted towards active compounds, which were near 2.4% of everything screened.
TMEM16A act: mouse TMEM16A channel activation, primary screen | AID 623877 | Q8BHY3 | actives 0.3% (n = 340,000) | HEK293 TMEM16A/YFP-H148Q/I152L, iodide quench fluorescence; active compounds read low | B-score at 10 µM;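 active = fluorescence-ratio B-score plate-corrected deviation score at least 3 library SD below zero, with starting fluorescence score within 5 deviations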;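 also: channel opened by trigger with iodide after compound preincubation; score built on the fluorescence ratio of max minus min over baseline; more negative score means more quench and so TMEM16A activation or potentiation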
Target sequence (Q8BHY3 whole entry, looked up): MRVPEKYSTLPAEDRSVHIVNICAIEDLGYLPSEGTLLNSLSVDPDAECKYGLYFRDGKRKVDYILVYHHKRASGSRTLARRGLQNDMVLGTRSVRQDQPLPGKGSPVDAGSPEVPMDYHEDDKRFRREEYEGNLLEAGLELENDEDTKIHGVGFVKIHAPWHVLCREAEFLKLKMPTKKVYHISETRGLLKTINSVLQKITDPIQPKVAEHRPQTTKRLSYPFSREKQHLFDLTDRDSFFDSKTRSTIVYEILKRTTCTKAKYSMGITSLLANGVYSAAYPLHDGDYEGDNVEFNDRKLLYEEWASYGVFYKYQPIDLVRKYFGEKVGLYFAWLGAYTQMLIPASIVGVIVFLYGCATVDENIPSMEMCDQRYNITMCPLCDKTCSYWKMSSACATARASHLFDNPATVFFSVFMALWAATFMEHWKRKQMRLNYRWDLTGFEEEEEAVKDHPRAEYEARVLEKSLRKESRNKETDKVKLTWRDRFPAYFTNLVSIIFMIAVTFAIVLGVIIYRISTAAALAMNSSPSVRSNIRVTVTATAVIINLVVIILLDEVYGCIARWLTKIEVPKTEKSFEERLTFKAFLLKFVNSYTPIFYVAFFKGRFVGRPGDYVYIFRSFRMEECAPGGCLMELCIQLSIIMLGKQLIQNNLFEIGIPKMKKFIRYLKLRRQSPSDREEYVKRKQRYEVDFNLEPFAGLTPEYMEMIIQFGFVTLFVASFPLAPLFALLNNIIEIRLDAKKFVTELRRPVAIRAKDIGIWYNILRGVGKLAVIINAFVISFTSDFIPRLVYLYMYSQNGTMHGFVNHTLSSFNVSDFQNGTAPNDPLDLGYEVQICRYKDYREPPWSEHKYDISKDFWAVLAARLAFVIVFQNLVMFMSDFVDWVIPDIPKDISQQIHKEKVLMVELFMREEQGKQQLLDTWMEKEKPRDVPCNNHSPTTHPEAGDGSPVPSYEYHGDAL
CHT PAM: allosterically activates the human high affinity choline transporter. Q9GZV3. CHT-expressing cells, membrane potential dye, choline EC20; active compounds read high; LV-AA mutant CHT in HEK293 cells. actives 0.49% (n = 310,000). AID 488977. B-score at 10 µM;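 active = initial fluorescence not abnormally high and integrated response B-score, plate-corrected, over 3 SD above library mean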
CHT block: inhibitors of human choline transporter CHT. B-score at 10 µM. AID 488975. actives 0.86% (n = 310,000). Q9GZV3. CHT-expressing cells, membrane potential dye, choline response; active compounds read low;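 active = B-score over 3 SD under the library average, and starting fluorescence ratio not unusually high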;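 also: choline stimulus applied at its EC90 after an EC20 pre-addition; B-score computed on integrated fluorescence ratio after choline addition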
TMEM16A inh: mouse TMEM16A channel inhibition, primary screen; Q8BHY3; HEK293 TMEM16A/YFP iodide influx fluorescence, ionomycin; normalized B-score (activity score, 25-100; higher = stronger inhibition) at 10 µM; actives 1.2% (n = 310,000); AID 588511;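 active = ratio plate-corrected score three or more library SD toward inhibition, starting fluorescence score within five deviations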;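 also: score derived from kinetic fluorescence span divided by baseline fluorescence per well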
TMEM16A reconf: reconfirmed blocker of mouse TMEM16A calcium-activated chloride channel | shares compounds with TMEM16A inh | HEK293 TMEM16A/YFP-H148Q, iodide quench fluorescence; ionomycin added to raise cell calcium | inhibition, % at 10 µM | actives 39% (n = 2,300);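 active = mean duplicate percent inhibition, scaled so buffer wells are 0 and the reference blocker 100, over three buffer SD above buffer mean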
TMEM16A Ca cntr: alters calcium mobilization in TMEM16A HEK293 cells, counter-screen | shares compounds with TMEM16A inh | TMEM16A/YFP HEK293, Fluo4 calcium mobilization | actives 2% (n = 2,300) | calcium response (% of ionomycin), % at 10 µM;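 active = duplicate-averaged calcium signal over 20% of the ionomycin maximum, relative to buffer baseline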;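 also: each well's signal is peak minus trough fluorescence divided by its pre-addition baseline; 0% = buffer wells and 100% = ionomycin wells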
YFP-HEK293 quench: counter-screen for TMEM16A inhibitors: effect in parental YFP-HEK293 cells; AID 652233; YFP ratio F(max-min)/F0 at 10 µM; shares compounds with TMEM16A inh; 2,300 tested, under 10 active; iodide YFP quench, ionomycin;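 active = yellow fluorescent protein signal ratio exceeding the buffer control mean by over 5 SD of those controls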;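 also: ratio is mean of duplicate wells from kinetic YFP trace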
ClC-1 rat inh: rat ClC-1 inhibition, TMEM16A specificity screen. AID 652236. shares compounds with TMEM16A inh. ratio percent, % at 10 µM. CHO ClC-1-YFP, iodide influx fluorescence quench; iodide control reads 0, buffer control 100. 2,300 tested, under 10 active;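 active = duplicate-mean ratio percent above the mean of iodide-only control wells, which defines zero, plus 5 of their SD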;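 also: higher percent means stronger block of ClC-1 iodide influx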
Numbers without * were called inactive; i = inactive; nt = no result shown.

SMILES	TMEM16A act	CHT PAM	CHT block	TMEM16A inh	TMEM16A reconf	TMEM16A Ca cntr	YFP-HEK293 quench	ClC-1 rat inh
COc1ccc(Br)cc1/C(C)=N/NC1=NCCN1	i	i	i	100*	19.5%*	i	-0.858	-10.0
OCCN(CCCn1c(C(F)(F)F)nc2ccccc21)c1nc(CN2CCCCC2)cs1	i	i	i	i	nt	nt	nt	nt
COc1ccc(OC)c(S(=O)(=O)Nc2ccc(Oc3ccccc3)cc2)c1	i	i	i	25*	i	i	-1.14	-13.0
CCOC(=O)C1=C(N)Oc2cc(O)ccc2C1c1cccnc1 (stereo unspecified)	i	i	i	100*	29.5%*	i	-1.25	-10.0
COc1ccccc1NS(=O)(=O)c1cc(NC(=O)c2sc3cc(Cl)ccc3c2Cl)ccc1C	i	i	i	i	nt	nt	nt	nt
O=C(CSc1ccc(Cl)cc1)N1CCN(c2ccc(Cl)cc2[N+](=O)[O-])CC1	i	i	i	100*	i	i	-1.13	-2.5
COc1ccc(OC)c(C(=O)c2coc3ccc(O)cc23)c1	i	i	i	25*	i	i	-0.843	-1.5
COc1cc(/C=C2/S/C(=N/S(=O)(=O)c3ccccc3)NC2=O)c([N+](=O)[O-])cc1OC	i	i	i	i	nt	nt	nt	nt
C[n+]1ccn(CC(=O)c2ccc(Br)cc2)c1	i	i	i	i	nt	nt	nt	nt
O=[N+]([O-])c1ccc2nc(-c3ccccc3)[nH]c2c1	i	i	i	i	nt	nt	nt	nt
COc1cccc(N/C=C(\C#N)c2ccc(OCCCF)cc2)c1	i	i	i	100*	i	i	-0.87	-1.0
COC(=O)c1ccc(N2NC(=O)/C(=C/c3cc(OC)c(O)c(OC)c3)C2=O)cc1	i	i	i	i	i	i	-0.752	-34.0
CCOCCCn1c(=NC(=O)c2cccs2)c(C#N)cc2c(=O)n3ccccc3nc21	i	i	i	i	nt	nt	nt	nt
O=C(C1CCCCC1)N1CCN(c2ccnc3cc(Cl)ccc23)CC1	i	i	i	25*	18.0%*	i	-1.02	-14.0
CC(OC(=O)c1snc(C(=O)NC2CCCCC2)c1N)C(=O)NC(C)(C)C (stereo unspecified)	i	i	i	i	nt	nt	nt	nt
Cc1ccc2oc(=O)cc(CN3CCC(C)CC3)c2c1	i	i	i	i	nt	nt	nt	nt
CN(C)S(=O)(=O)c1cccc(NC(=O)CSc2ncnc3ccccc23)c1	i	i	i	25*	i	i	-0.948	-10.5
Cn1c(C(=O)NCCCN2CCOCC2)cc2c(=O)n(C)c3ccccc3c21	i	i	i	i	nt	nt	nt	nt
Cn1c(Cc2ccccc2)nnc1SCC(=O)NC1CCCC1	i	i	i	100*	i	i	-1.12	-14.5
COc1cc(CN2CCC(n3nccc3NC(=O)CCCc3ccccc3)CC2)ccc1F	i	i	i	25*	16.5%*	i	-0.886	-5.5
c1ccc(Cn2ccc(-c3cnc(-c4ccccc4)s3)n2)cc1	i	i	i	100*	45.0%*	i	-0.936	-11.0
C=CCn1c(-c2cccs2)nc2ccccc21	i	i	i	i	nt	nt	nt	nt
N#CC1=C2SCC(O)(c3ccccc3)N2C(=O)CC1c1ccccc1 (stereo unspecified)	i	i	i	100*	16.5%*	i	-0.955	-16.0
CCOC(=O)c1c(-c2ccccc2)csc1NC(=O)CSc1nc(N)cc(N)n1	i	i	i	25*	30.5%*	i	-0.846	-5.0
CCC1(C(=O)OC)NC(c2ccco2)C2C(=O)N(c3ccc(F)cc3)C(=O)C21 (stereo unspecified)	i	i	i	i	nt	nt	nt	nt
SMILES	TMEM16A act	CHT PAM	CHT block	TMEM16A inh	TMEM16A reconf	TMEM16A Ca cntr	YFP-HEK293 quench	ClC-1 rat inh
CCOC(=O)c1ccccc1NC(=O)CSc1nc2ccccc2c(=O)n1CCCN1CCOCC1	i	nt	nt	nt	nt	nt	nt	nt
O=C(COC(=O)Cc1c(Cl)cccc1Cl)Nc1ccccc1-c1ccccc1	i	i	i	25*	i	i	-1.02	-6.5
COc1ccc(C(=O)Nc2nc(-c3cccs3)cs2)cc1	i	i	i	100*	23.5%*	i	-1.08	-16.5
COc1cc2ncnc(Nc3ccc4c(c3)OCO4)c2cc1OC	i	i	i	i	i	i	-0.891	-4.0
Cc1nc(-c2c(-c3ccc(O)cc3O)noc2C(F)(F)F)cs1	i	i	i	100*	i	i	-0.983	2.0
O=S(=O)(NCCN1CCOCC1)c1cc(Cl)c(Cl)cc1Cl	i	i	i	i	nt	nt	nt	nt
CCC(C)Nc1c([N+](=O)[O-])cc(C)cc1[N+](=O)[O-] (stereo unspecified)	i	i	i	i	nt	nt	nt	nt
Cc1cc2cc(CNC(=O)c3ccc4c(c3)OCO4)ccc2[nH]1	i	i	i	i	nt	nt	nt	nt
CCN(CC)S(=O)(=O)c1ccc2c(c1)nc(CCC(=O)Nc1ccc(N3CCOCC3)cc1)n2C	i	i	i	i	nt	nt	nt	nt
Cc1noc(C)c1S(=O)(=O)N(CCc1ccccc1)Cc1ccccc1	i	i	i	i	nt	nt	nt	nt
O=S(=O)(c1ccccc1)N1CCN(c2ccnc3cc(Cl)ccc23)CC1	i	i	i	100*	i	i	-0.881	-5.0
CC(OC(=O)c1cc(Br)ccc1O)C(=O)Nc1ccc(S(=O)(=O)N2CCCC2)cc1 (stereo unspecified)	i	i	i	100*	61.5%*	i	-1.01	-19.0
CCN(CC)S(=O)(=O)c1cccc(C(=O)OCC(=O)c2ccc3c(c2)NC(=O)CO3)c1	i	i	i	25*	i	i	-1.11	-2.5
COc1cc(C(=O)NNC(=O)c2ccc(F)cc2)ccc1OCC(=O)N1CCOCC1	i	nt	nt	nt	nt	nt	nt	nt
COC(=O)C1=CN(Cc2ccccc2)C=C(C(=O)OC)C1c1cc(F)ccc1F	i	i	i	i	i	i	-1.1	-6.5
Cc1ccc(C(=O)Nc2nc(=O)n(C(=O)c3ccccc3C)s2)cc1	i	i	i	25*	26.5%*	i	-0.971	-10.5
COc1ccc(NC(=S)NC(NC(=O)c2cccc(Cl)c2)C(Cl)(Cl)Cl)c([N+](=O)[O-])c1 (stereo unspecified)	i	i	i	25*	i	i	-1.2	-12.5

High-throughput results: PubChem, Johns Hopkins Ion Channel Center
